In PubChem BioAssay AID504339 (National Center for Advancing Translational Sciences (NCATS), 2011):
The campaign covered roughly 390,000 compounds. About 17,000 (4.4%) were called active. Another 8% or so got no clear call; they are omitted. The call rests on the fitted dose curve; in most records, active means well fitted inhibition curve with a large enough effect; inconclusive means small, poorly fitted or top-dose-only effect; inactive means no such curve, though single readings can be large or run the other way. Many of the other results were omitted from the sample, so actives are more common in it than they were.

Target: Lysine-specific demethylase 4A (Homo sapiens) (UniProt O75164)
Sequence (O75164 whole entry, looked up, the tested form may be a part): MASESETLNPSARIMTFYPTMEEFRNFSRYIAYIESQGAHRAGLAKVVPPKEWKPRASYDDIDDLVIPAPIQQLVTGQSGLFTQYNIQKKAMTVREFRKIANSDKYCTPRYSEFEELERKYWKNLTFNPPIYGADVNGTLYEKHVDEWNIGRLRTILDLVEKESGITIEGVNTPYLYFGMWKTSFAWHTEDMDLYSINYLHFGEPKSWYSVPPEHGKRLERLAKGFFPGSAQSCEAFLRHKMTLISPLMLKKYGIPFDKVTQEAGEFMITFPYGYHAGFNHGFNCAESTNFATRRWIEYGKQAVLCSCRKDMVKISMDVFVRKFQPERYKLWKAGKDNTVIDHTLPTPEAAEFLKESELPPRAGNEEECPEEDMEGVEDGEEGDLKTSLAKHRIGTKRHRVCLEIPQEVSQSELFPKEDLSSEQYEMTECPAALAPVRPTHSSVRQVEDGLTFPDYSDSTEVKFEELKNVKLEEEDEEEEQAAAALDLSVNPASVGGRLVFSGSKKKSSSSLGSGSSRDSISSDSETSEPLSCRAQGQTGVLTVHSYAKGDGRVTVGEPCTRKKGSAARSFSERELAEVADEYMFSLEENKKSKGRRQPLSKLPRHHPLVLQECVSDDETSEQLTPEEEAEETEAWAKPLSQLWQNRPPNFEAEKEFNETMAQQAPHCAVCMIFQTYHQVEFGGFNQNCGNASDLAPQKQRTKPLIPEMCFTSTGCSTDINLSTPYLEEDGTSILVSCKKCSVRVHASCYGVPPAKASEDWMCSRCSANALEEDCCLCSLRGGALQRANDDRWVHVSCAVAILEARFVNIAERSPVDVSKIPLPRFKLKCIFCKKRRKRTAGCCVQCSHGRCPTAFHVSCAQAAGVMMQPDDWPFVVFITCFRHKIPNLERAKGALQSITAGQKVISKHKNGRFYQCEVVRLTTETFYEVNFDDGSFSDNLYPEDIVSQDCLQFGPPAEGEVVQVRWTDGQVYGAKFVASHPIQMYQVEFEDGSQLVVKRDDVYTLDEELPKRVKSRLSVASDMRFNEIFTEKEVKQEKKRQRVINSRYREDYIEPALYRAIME
Experiment: qHTS Assay for Inhibitors of JMJD2A-Tudor Domain; further: nearly all actives have a fitted effect of over 50% in size
Settings: AlphaScreen JMJD2A-Tudor / H3K4me3 peptide binding; series mostly up to 114 µM; activity change, negative = inhibition: at the top concentration
On the % scale 0 is the no-effect control and ±100 the full control effect; potency means the concentration at half of the fitted maximal effect.

SMILES	activity change, negative = inhibition	Potency
CC(C)Oc1ccc(CCc2nnc(SCC(=O)O)n2-c2ccccc2)cc1	–	inactive
Cc1cccc(-c2nc(SCc3ccc(Br)cc3)n3[nH]c(=O)cc3n2)c1	-14% (inactive)	–
CC(=O)N1CCc2c(sc(NC(=O)CCS(=O)(=O)c3ccccc3)c2C#N)C1	-9.72% (inactive)	–
O=C(CN1C(=O)COc2ccc(Cl)cc21)Nc1ccc(N2CCOCC2)cc1	-14% (inactive)	–
C/C(=N\N(C)C)c1ccc(OCCOc2ccc([N+](=O)[O-])cc2)cc1	–	44.7 µM (active)
O=C(NC1CC(=O)N(c2ccccc2)C1)c1ccco1 (stereo not given)	-14% (inactive)	–
CCOc1cc(C(=O)Nc2nnc3n2CCS3)cc(OCC)c1OCC	-10.6% (inactive)	–
Cc1ccc(OCC(=O)Nc2ccc(OCc3cc(=O)n4c(C)csc4n3)cc2)cc1C	-23.8% (inactive)	–
Cc1cccc(C)c1-n1c(C)cc(/C=C2\C(=O)NN(c3ccccc3)C2=O)c1C	–	22.4 µM (active)
Cc1cc(C)n2ncc(C(=O)N3CCCC3)c2n1	-14.2% (inactive)	–
Cc1cc(NC(=O)CCC(=O)N(CC(=O)NCC2CCCO2)c2ccccc2C)no1 (stereo not given)	2.52% (inactive)	–
Cc1ccc(C)c(OCC(=O)Nc2sc3c(c2C#N)CCCC3)c1C	-3.46% (inactive)	–
CC(C)Oc1ccc(NC(=O)c2cc3ccccc3o2)cc1	-15.9% (inactive)	–
CCCCn1c(=S)[nH]c2cc(S(=O)(=O)N3CCCCC3)ccc21	-17.6% (inactive)	–
CCN(CCCNC(=O)Cn1ncc2c3ccccc3n(C)c2c1=O)Cc1ccccc1	-12.1% (inactive)	–
CCc1ccc(NC(=O)Cn2c(=O)n(CCC(=O)NCc3ccc4c(c3)OCO4)c(=O)c3ccccc32)cc1	-9.21% (inactive)	–
CC(=O)Oc1ccc(C(C)=O)c2c1OCCO2	-12.2% (inactive)	–
CN(C)/C=C1/Nc2ccccc2C1=O	–	50.1 µM (active)
COc1ccc(-c2c3c(=O)n(C)c(=O)n(C)c3c3c(C)nc4ccccc4n23)cc1	-2.41% (inactive)	–
COC(=O)c1ccc(NC(=O)C23CC4CC(C2)CC(n2cnc(Cl)n2)(C4)C3)cc1	–	56.2 µM (active)
O=C(CC1N=C2c3ccccc3N=C(SCc3ccc(F)cc3)N2C1=O)NCc1cccs1 (stereo not given)	-21% (inactive)	–
CCc1nccn1S(=O)(=O)c1cc(Br)ccc1Br	-1.49% (inactive)	–
COc1ccc(CCn2c3c(c(=O)[nH]c2=S)CN(C(C)C)CN3)cc1OC	-21.8% (inactive)	–
CN1CCN(c2ccc(S(=O)(=O)N3CCOCC3)cc2NC(=O)CCc2ccccc2)CC1	-9.18% (inactive)	–
Cc1cc(NC(=O)c2cccc(Cl)c2)ccc1-c1cc2ccccc2oc1=O	-15% (inactive)	–

SMILES	activity change, negative = inhibition	Potency
COc1ccc(/C(C)=N/NC(=O)c2ccc3nc[nH]c3c2)cc1	-1.03% (inactive)	–
CC(C)c1ccc(C2CC(=O)N3CN(C4CCCCC4)CSC3=C2C#N)cc1 (stereo not given)	–	25.1 µM (active)
O=c1[nH]n2c(=O)c3c([nH]c2c1N=Nc1ccccc1)CCC3	–	50.1 µM (active)
COc1ccc(-c2cc(C(=O)N3CCN(c4ccc(F)cc4)CC3)no2)cc1	-20.4% (inactive)	–
CCOc1cc(CO)ccc1OCC(=O)N1CCCCC1	-14% (inactive)	–
O=C(CCc1cn(Cc2ccc(F)cc2)c2ccccc12)NC1CCCCC1	-12.8% (inactive)	–
O=C(Cc1ccc(Cl)cc1)NCC(c1cccs1)S(=O)(=O)c1ccc(Cl)cc1 (stereo not given)	-13.3% (inactive)	–
COc1ccc(N2C(=O)C(CC(=O)Nc3ccccc3)N(Cc3ccc(OC)c(OC)c3)C2=O)cc1 (stereo not given)	-15.8% (inactive)	–
Cc1nn(CC(=O)N2CCN(c3cccc(C(F)(F)F)c3)CC2)c(=O)c2cc3sccc3n12	-5.45% (inactive)	–
O=C(CSc1nnc(CNC(=O)c2ccccc2)n1-c1ccc(F)cc1)Nc1ccccc1F	-0.673% (inactive)	–
CCN1CCN(c2ncnc3c2cnn3-c2ccc(C)c(C)c2)CC1	-21.7% (inactive)	–
Oc1c(Cl)cc(Cl)c(Cl)c1Cc1c(O)c(Cl)cc(Cl)c1Cl	–	79.4 µM (active)
COc1ccccc1CN1CCN(Cc2cc(OC)c(OC)cc2OC)CC1	–	7.08 µM (active)
COC(=O)c1ccccc1NC(=O)c1cnn(-c2ccc(F)cc2)c1-n1cccc1	-11.7% (inactive)	–
Cn1c(=O)n(C)c2cc(C(=O)Nc3ccc(Br)cc3)ccc21	-1.39% (inactive)	–
COC(=O)c1ccc(OC)c(Cn2c(=O)n(Cc3ccccc3)c(=O)c3c2c2cc(OC)ccc2n3C)c1	-11.3% (inactive)	–
COc1cc(/C=C/C(=O)OCC(=O)c2ccccc2)cc(OC)c1OC	-8.47% (inactive)	–
Cn1c(CC2Sc3ccccc3NC2=O)nnc1SCC(=O)c1ccc(Cl)cc1 (stereo not given)	–	25.1 µM (active)
Cc1cccc(NC(=S)NCCc2ccc(Cl)cc2)c1C	-20.7% (inactive)	–
CCc1ccc(C2CC(=O)c3c([nH]c(C(=O)OCc4ccc(C)cc4)c3C)C2)cc1 (stereo not given)	-5.14% (inactive)	–
S=c1[nH]nc2c3c4c(sc3ncn12)CCCC4	–	22.4 µM (active)
CCN(c1ccccc1)S(=O)(=O)c1ccc(NC(=O)C(C)(C)C)cc1	-16% (inactive)	–
CCOC(=O)c1c(C)[nH]c(CCC(=O)Nc2ccc(OC)c(OC)c2)c1C	-27.9% (inactive)	–
COc1ccc(C2=NC3(CCCCC3)N(CC(=O)Nc3ccc(C(C)C)cc3)C2=O)cc1	-11.7% (inactive)	–
Cc1cccc(C(=O)N2c3nc(-c4ccco4)nn3C3(CCCCC3)[C@@H]3CCCC[C@@H]32)c1	-31.8% (inactive)	–
